# Laboratory results reported in the supplement of paper PMC3334620.
# The full ranking holds about 33,000 sequences; the median of “E-score (-0.5 to 0.5)” is about -0.056, and the highest 2% start at about 0.38. Shown is part of a subset that was picked to be rich in the highest values.
# Biological target: Stb4 (UniProt P50104)
# Experiment: PBM E-score (8-mer binding enrichment) (E-score (-0.5 to 0.5)); higher = stronger / more preferred TF binding
# Settings: protein concentration: 200 nM; construct: GST-DNA-binding domain
# Procedure: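 Universal 'all 10-mer' protein binding microarrays (Agilent AMADID 015681) probed with GST-tagged S. cerevisiae TFs (full-length or DBD) made by in vitro transcription/translation (PURExpress), about 100-200 nM. Bound TF was detected with fluorescent anti-GST. Each ungapped 8-mer (which stands for itself and its reverse complement) is scored by the PBM enrichment score (E-score), a modified Wilcoxon-Mann-Whitney statistic from -0.5 to +0.5, computed with the Universal PBM Analysis Suite. Scale: above 0.35 generally sequence-specific binding.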
# Chain of UniProt P50104 (P50104 whole entry): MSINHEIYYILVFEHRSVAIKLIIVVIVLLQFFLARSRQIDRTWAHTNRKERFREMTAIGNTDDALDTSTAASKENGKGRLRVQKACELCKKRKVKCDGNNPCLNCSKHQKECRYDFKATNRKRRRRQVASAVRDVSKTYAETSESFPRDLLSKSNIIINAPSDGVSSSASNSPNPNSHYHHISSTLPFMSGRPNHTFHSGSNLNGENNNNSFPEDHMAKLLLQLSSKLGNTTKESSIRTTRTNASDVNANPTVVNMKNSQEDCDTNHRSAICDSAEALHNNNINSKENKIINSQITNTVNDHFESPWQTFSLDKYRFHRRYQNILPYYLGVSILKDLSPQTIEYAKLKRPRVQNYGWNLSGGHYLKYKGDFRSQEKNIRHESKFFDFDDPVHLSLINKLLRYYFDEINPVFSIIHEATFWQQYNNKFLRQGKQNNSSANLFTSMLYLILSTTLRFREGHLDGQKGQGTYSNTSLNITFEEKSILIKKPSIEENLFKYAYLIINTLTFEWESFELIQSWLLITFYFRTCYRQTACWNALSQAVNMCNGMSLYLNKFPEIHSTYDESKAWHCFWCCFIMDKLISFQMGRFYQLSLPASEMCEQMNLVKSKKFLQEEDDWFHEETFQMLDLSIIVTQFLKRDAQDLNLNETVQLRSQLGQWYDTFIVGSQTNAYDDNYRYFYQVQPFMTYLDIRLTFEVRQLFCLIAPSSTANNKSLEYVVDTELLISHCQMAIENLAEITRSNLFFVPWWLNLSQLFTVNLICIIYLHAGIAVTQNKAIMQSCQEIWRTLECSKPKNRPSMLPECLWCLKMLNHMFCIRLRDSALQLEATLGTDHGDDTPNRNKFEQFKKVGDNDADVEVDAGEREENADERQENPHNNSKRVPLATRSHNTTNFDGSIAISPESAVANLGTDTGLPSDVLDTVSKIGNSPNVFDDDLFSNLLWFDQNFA
row,Sequence,PBM E-score
1,CGCTGAAC,0.00896
2,ACCTTCCT,-0.342
3,TATCCGAA,0.493
4,CACAGTGG,-0.0386
5,ACCCGCTA,0.151
6,AAGGTAGG,-0.0211
7,CCGGGCCA,0.18
8,ACCTCGAA,-0.105
9,CTGCCGCA,0.0287
10,AGTGACAT,-0.243
11,AACTTCCG,0.451
12,GATCGGCC,0.218
13,GCGGAAGC,0.336
14,AGCCGAAC,0.411
15,AGGATAGC,0.206
16,AACCGAAC,0.356
17,TATCGGCA,0.326
18,GATAGTTA,0.0424
19,AAATCCCG,0.339
20,CGCGAACC,0.166
21,ACCTCGTC,-0.0708
22,TCGAGGCA,-0.187
23,GATCCGAA,0.482
24,CTCCCGAG,0.445
25,CCCGGAAA,0.39

row,Sequence,PBM E-score
1,AAGCCATG,-0.117
2,GTAAGCAC,-0.144
3,AACTGTCC,0.0472
4,AGGCAGGA,-0.188
5,ACCGAGAC,0.357
6,CCGGATCG,0.413
7,ATATCCGA,0.482
8,CTATCCCC,-0.0734
9,ATACCTCC,-0.0529
10,GTTCTCGA,-0.166
11,ACCTTCCC,0.0875
12,ATTATCCG,0.475
13,GCCCACGC,-0.168
14,AGTTCCGC,0.324
15,CGGAAACA,0.427
16,GAATCCGA,0.4
17,ACCGGAGC,0.244
18,TGGAATAA,0.072
19,CACGGCAG,0.137
20,GATTCCGA,0.444
21,GCTAGACC,-0.0645
22,GCCGAGTA,0.374
23,CACCCGAC,0.384
24,AACTTAGT,0.0161
25,CCCGAAAG,0.393

row,Sequence,PBM E-score
1,ATGGTCGC,-0.0565
2,AAATCGGA,0.399
3,AGCGGAAG,0.335
4,CGTTCCGA,0.451
5,CTAGCCAA,-0.0164
6,AGGTCGCC,0.00267
7,CACCCTAA,-0.201
8,ACCGAGAA,0.311
9,GTAACCCA,-0.0452
10,ATGTGAGA,-0.03
11,CGGAACGA,0.399
12,TGGCTAAA,0.0298
13,CCCTCGCC,-0.217
14,CGTGCCCA,0.00213
15,GAAGCCGA,0.401
16,CCGAAAGG,0.363
17,ATTACCCA,-0.0268
18,ATTTCGGA,0.454
19,AAAGAGCT,-0.128
20,ACTTTCCT,-0.22
21,ATCGGTTA,0.368
22,GATAGCGA,-0.0238
23,AGCTTCCA,0.0259
24,ATCTAACA,-0.00015
25,CGTCTCAG,-0.235

row,Sequence,PBM E-score
1,ATGTCGGC,0.138
2,GCTCGTAC,-0.0377
3,ATTGGATA,-0.121
4,GCTTCGGA,0.439
5,CATTCGGA,0.383
6,CTATCCCA,-0.135
7,GCTCGTGA,-0.108
8,ACTGGTAG,-0.226
9,CGATCAAA,0.0532
10,GAATGCGA,0.0718
11,GGTCGGAA,0.439
12,CGCGCCAG,0.104
13,ACGAAGTC,-0.264
14,CTCCCGAC,0.33
15,GAAGTAGA,-0.0217
16,AAAGCCGA,0.322
17,AAACCCGC,0.246
18,TCCGGGAA,0.388
19,CCACCCGA,0.379
20,TAAGTTGA,-0.103
21,CTAGCCGA,0.455
22,CGGAACAA,0.444
23,AACCGATC,0.253
24,TTCCGGAA,0.46
25,CACGAGAG,-0.136

row,Sequence,PBM E-score
1,ACTGGGCT,-0.0497
2,AGAATTGA,-0.194
3,AGTTCCGA,0.474
4,CGAGCAGC,0.15
5,CAAGAAAG,-0.0821
6,CTCGCCGC,0.0149
7,CTTCGAAA,-0.2
8,CACGGCAA,0.199
9,CCTACAAG,-0.104
10,ACGAAAAA,-0.189
11,ATGTTCGC,-0.118
12,ACCCCATC,-0.109
13,GTACGGAA,0.323
14,AGTTTCCA,-0.103
15,ACGTCGGA,0.389
16,AGATCCGC,0.291
17,CGGTCCAG,-0.0508
18,ACCGGATC,0.353
19,CCAGACGG,-0.0564
20,TAATCGGA,0.324
21,CGTAGGGC,-0.195
22,CCAGCCGA,0.322
23,AGGAAGAA,-0.278
24,CCGGTTAA,0.334
25,ACGGTGTC,0.0812

row,Sequence,PBM E-score
1,AGACAGCA,-0.0333
2,CAGAAGTC,-0.174
3,ATCGGGTC,0.325
4,CAATCCGG,0.244
5,ATCGGTAC,0.329
6,CACCGAAG,0.228
7,AACCGAGC,0.418
8,GTTGCCCA,-0.0723
9,AACTTCCT,-0.0245
10,GACCCAAC,-0.116
11,CGGATCGA,0.404
12,CGCCTCCC,-0.0433
13,GTCTAGTA,-0.11
14,CACCTCGG,0.393
15,ATTAACCC,0.212
16,CTCGGAAA,0.479
17,CGGATAAG,0.41
18,CTCGGCTA,0.472
19,ATTCGCAG,-0.152
20,AGCCCCAC,-0.0851
21,AGCCAAGA,-0.22
22,ACTGGTGA,-0.226
23,TAGCCAAA,0.0424
24,GTCTCCGA,0.352
25,ACGACGCG,-0.0636

row,Sequence,PBM E-score
1,CGCCGAAC,0.366
2,AGTATCAT,0.0471
3,CCGGCACG,0.293
4,ATGCCGTG,0.00847
5,ACTACCCC,-0.0517
6,AAGGCGGG,-0.0393
7,GAACCGAC,0.286
8,AATGCCGT,0.277
9,GGATCACA,0.228
10,CGGGCCGC,0.309
11,ACCCATAG,-0.221
12,CTCGAATA,0.0163
13,ATACCCGG,0.391
14,CGGGTATC,0.404
15,CTGTGGGA,-0.145
16,CCAGCCCC,-0.0533
17,AGTTTCGA,-0.131
18,GGGGTATA,0.06
19,CGGTCGTA,0.128
20,AGCATTTC,-0.0674
21,CTCCGAAA,0.357
22,AACGGCTA,0.16
